The list is not random: actives were taken first. Their share in the collection is about 2%.
Beta cell apopt – blocks beta cell apoptosis; INS-1E cytokine-induced death, ATP luminescence, 48 h; percent of positive-control rescue, neutral wells zero; actives 0.8% (n = 300,000); protection from apoptosis, % (test concentration not listed);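 active = Every replicate reaches about 75%, or at least half do and their mean reaches it too, limit read from the data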;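 also: higher means more ATP so stronger rescue from cytokine killing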
Shn3 3UTR inh – Schnurri-3 reporter inhibition in Clone20 osteoblasts. Clone20 osteoblast Shn3 3'UTR firefly luciferase, 24 h. actives 0.52% (n = 360,000). inhibition, % at 12.5 µM;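 active = mean inhibition of at least 75% with every replicate also reaching 75%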
Calb FLC – affects C. albicans growth with fluconazole | C. albicans CaCi-2 (fluconazole-resistant clinical isolate) + fluconazole, Alamar Blue growth, 48 h | growth inhibition, % (test concentration not listed) | actives 0.57% (n = 300,000);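 active = growth inhibition above about 58% in most replicates, limit read from the data, passing the limit was not always enough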;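 also: all wells also contain fluconazole at 8 µg/ml as a sub-toxic cotreatment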
697 NFkB inh – inhibitors of the PMA/ionomycin-induced NF-kB reporter in 697 B cells; actives 0.33% (n = 330,000); 697 B-cell NF-kB luciferase reporter, 16 h; inhibition, % at 4 µM; in the data active = inhibition above about 35%
Jurkat NFkB inh – inhibitors of the PMA/ionomycin-induced NF-kB reporter in Jurkat cells; inhibition, % at 4 µM; PMA/ionomycin-induced NF-kB luciferase reporter, luminescence; actives 0.53% (n = 330,000); in the data active = inhibition above about 50%
697 NFkB conf – lowers PMA/ionomycin-induced NF-kB signal in 697 B cells | inhibition, % at 4 µM | actives 35% (n = 2,000) | shares compounds with 697 NFkB inh | AID 449746 | 697 B-cell NF-kB luciferase, 16 h; in the data active = inhibition mostly above about 28%, no sharp cut-off; inactive = mostly below about 22%
Large screens that a line does not name were inactive (follow-up assays come after a bar, where shown).

COc1ccc(N=Nc2ccc3ccccc3c2)c(O)c1	none | 697 NFkB conf inactive
CC(=O)OCC1OC(n2cc(F)c(=O)[nH]c2=O)C(OC(C)=O)C1OC(C)=O (stereo unspecified)	none
Cc1ccc(/C=C/C(=O)NC2=NCCS2)cc1	none | 697 NFkB conf inactive
CCOP(=O)(OCC)C1NC(=O)N(c2ccccc2)C1=O (stereo unspecified)	none
Cc1ccc(C)c(OCc2ccc(C(=O)NN)o2)c1	697 NFkB inh 46 | 697 NFkB conf 32
Cc1ccc(C(=O)NNC(=O)CCCN2C(=O)/C(=C/c3ccccc3Cl)SC2=S)cc1	697 NFkB inh 44 | 697 NFkB conf 41
CCOc1ccc(-n2c(=S)sc3c(=O)[nH]c(SCC(=O)NC4CCCCC4)nc32)cc1	none (no result: Beta cell apopt, Calb FLC, 697 NFkB inh, Jurkat NFkB inh)
Cc1ccn2cc(-c3ccc(Br)cc3)nc2c1	none | 697 NFkB conf inactive
Cc1cccc(N2CCN(C(=O)c3ccc4c(c3)NC(=O)C(CSCc3cccc(F)c3)N4)CC2C)c1 (stereo unspecified)	none
COc1ccc(C)cc1N1CC(C(=O)Nc2ccccc2C(=O)NC2CC2)CC1=O (stereo unspecified)	none (no result: Calb FLC)
Cc1noc(C)c1NC(=O)N(C)C[C@H]1Oc2c(NC(=O)Nc3ccc4c(c3)OCO4)cccc2C(=O)N([C@H](C)CO)C[C@@H]1C	none (no result: Calb FLC)
Cc1c(CCC(=O)N2CCC[C@H]2C(=O)O)c(=O)oc2cc3oc4c(c3cc12)CCCC4	697 NFkB inh 60 | 697 NFkB conf 42
Cc1cc2c(cc1C)N(C(=O)CSc1nncn1C)C(C)(C)c1ssc(=S)c1-2	none
COc1ccccc1CNC(=O)c1ccccc1NC(=O)C1=C(C)OCCS1	none
COc1ccc2cc3cc(C(=O)N4CCCCCC4)oc3nc2c1	none | 697 NFkB conf inactive
Cc1ccc(-c2nsc3c(N4CCC(C(N)=O)CC4)ncnc23)cc1	697 NFkB inh 78 | 697 NFkB conf 53
Cc1ccc(-n2c(CCc3ccccc3)n[nH]c2=S)cc1C	none (no result: Beta cell apopt)
O=C(O)c1ccc(-n2ncc(Cl)c(Cl)c2=O)cc1	none (no result: Beta cell apopt, Calb FLC, 697 NFkB inh, Jurkat NFkB inh)
CCOC(=O)c1nn(-c2ccc3c(c2)CCN3C(C)=O)cc1O	697 NFkB inh 36 | 697 NFkB conf inactive
COc1cc(OC)cc(-c2noc([C@@H]3O[C@H](CO)[C@@H](O)[C@H]3O)n2)c1	none (no result: Beta cell apopt, Calb FLC, 697 NFkB inh, Jurkat NFkB inh)
COc1cc(C(=O)Nc2nc(OC)c(-c3ccccc3)c(OC)n2)cc(OC)c1OC	697 NFkB inh 38 | 697 NFkB conf inactive
CCOc1ccc(NC(=O)CCCc2cc(-c3ccc(OCC)cc3)on2)cc1	697 NFkB inh 40 | 697 NFkB conf 40
O=C(NNC(=O)C12CC3CC(CC(Br)(C3)C1)C2)c1ccccc1F	697 NFkB inh 44 (no result: Calb FLC) | 697 NFkB conf 43
Oc1cccc(-c2nc3ccccc3s2)c1	none (no result: Beta cell apopt) | 697 NFkB conf inactive
COc1ccc(/C=C2/SC(=S)N(CCCC(=O)Nc3ccc(O)cc3)C2=O)cc1OC	697 NFkB inh 45.1 | 697 NFkB conf 42.8
COc1cc2c(cc1OC)n(CC(=O)NC1CCCCCC1)n1c(C)cc(=O)nc21	none
CCc1nc2c(c(=O)c3ccccc3n2C)c(=O)n1CCc1ccc(OC)cc1	none (no result: Shn3 3UTR inh) | 697 NFkB conf inactive
Cc1ccccc1NC(=O)c1cccc(C(=O)Nc2ccccc2C)n1	none
CCN(CC(=O)Nc1c(F)cccc1F)C(=O)c1cc(S(=O)(=O)N(CC)CC)ccc1N1CCCCC1	697 NFkB inh 66 | 697 NFkB conf 49
CC(=O)NC(=S)Nc1ccc(N2CCOCC2)c(S(=O)(=O)Nc2cc(Cl)ccc2Cl)c1	none
CC(C)=CCC/C(C)=C/CNC(=O)C[C@H]1C[C@H](C(=O)N2CCCCC2)[C@@]2(C)c3[nH]c4cc(CCC(=O)N(C)C)ccc4c3CCN2C1=O	none (no result: Beta cell apopt, Calb FLC, Jurkat NFkB inh)
c1ccc(-c2cnc(-c3ccccc3)nc2)cc1	none | 697 NFkB conf inactive
COc1ccccc1-c1cc2nc(C)c(CCC(=O)NCc3ccc(F)cc3)c(C)n2n1	none
O=C1NC(c2cc(Cl)cc([N+](=O)[O-])c2O)Nc2ccccc21 (stereo unspecified)	697 NFkB inh 36.0 | 697 NFkB conf inactive
CC(=O)c1c(C)[nH]c(C(=O)OCCOc2ccccc2)c1C	none | 697 NFkB conf inactive
Cc1ccc(/C=C2\SC(=S)N(CCC(=O)NNC(=O)c3cccc(O)c3)C2=O)cc1	697 NFkB inh 40.2 | 697 NFkB conf inactive
O=c1cnn([C@@H]2O[C@H](CO)[C@@H](O)[C@H]2O)c(=O)[nH]1	none | 697 NFkB conf inactive
Oc1ccc(C[C@@H]2CNCCN2CCC23CC4CC(CC(C4)C2)C3)cc1	697 NFkB inh 37.2 | 697 NFkB conf inactive
CCOc1ccc(-c2cc(CCCC(=O)NCCC(C)C)no2)cc1	none
O=C(O)c1ccc(-c2noc(-c3cccc(F)c3)n2)cc1	none

Screening results as filed in PubChem BioAssay.
